This excerpt belongs to a sample that is enriched for hits.
hDAT+cocaine: modulates human dopamine transporter uptake under cocaine. 1.3% of 110,000 active. B-score at 10 µM. AID 449768. Q01959. LLC-PK1 hDAT cells, [14C]-dopamine uptake with cocaine IC80; actives deviate in either direction;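 active = Z score or B-score, a plate-position-corrected score, falls beyond the plate's 99.7% confidence bounds, in either direction; inactive = both scores lie inside the 99.7% bounds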;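 also: scored against the spread of the other compound wells on the same plate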
D1 allo mod: D1 dopamine receptor (human) allosteric modulation; P21728; HEK293 D1, CRE-luciferase, dopamine EC30 potentiation; actives deviate in either direction; B-score at 10 µM; 5.9% of 58,000 active;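 active = luminescence count or its row- and column-corrected plate score outside the 99.7% band of the plate's sample wells, on either side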
EphB4 antag: antagonists of human EphB4-ephrin-B2 interaction; P54760; EphB4 LBD / TNYL-RAW-Alexa532 peptide, fluorescence polarization; inhibition, % at 7 µM; 0.15% of 97,000 active; AID 720;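 active = inhibition above the screen-wide mean inhibition plus 3 SD, cut at about 15% in these data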;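 also: 0% = DMSO wells and 100% = excess unlabeled TNYL-RAW peptide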
Target sequence (P54760 whole entry, looked up, the tested form may be a part): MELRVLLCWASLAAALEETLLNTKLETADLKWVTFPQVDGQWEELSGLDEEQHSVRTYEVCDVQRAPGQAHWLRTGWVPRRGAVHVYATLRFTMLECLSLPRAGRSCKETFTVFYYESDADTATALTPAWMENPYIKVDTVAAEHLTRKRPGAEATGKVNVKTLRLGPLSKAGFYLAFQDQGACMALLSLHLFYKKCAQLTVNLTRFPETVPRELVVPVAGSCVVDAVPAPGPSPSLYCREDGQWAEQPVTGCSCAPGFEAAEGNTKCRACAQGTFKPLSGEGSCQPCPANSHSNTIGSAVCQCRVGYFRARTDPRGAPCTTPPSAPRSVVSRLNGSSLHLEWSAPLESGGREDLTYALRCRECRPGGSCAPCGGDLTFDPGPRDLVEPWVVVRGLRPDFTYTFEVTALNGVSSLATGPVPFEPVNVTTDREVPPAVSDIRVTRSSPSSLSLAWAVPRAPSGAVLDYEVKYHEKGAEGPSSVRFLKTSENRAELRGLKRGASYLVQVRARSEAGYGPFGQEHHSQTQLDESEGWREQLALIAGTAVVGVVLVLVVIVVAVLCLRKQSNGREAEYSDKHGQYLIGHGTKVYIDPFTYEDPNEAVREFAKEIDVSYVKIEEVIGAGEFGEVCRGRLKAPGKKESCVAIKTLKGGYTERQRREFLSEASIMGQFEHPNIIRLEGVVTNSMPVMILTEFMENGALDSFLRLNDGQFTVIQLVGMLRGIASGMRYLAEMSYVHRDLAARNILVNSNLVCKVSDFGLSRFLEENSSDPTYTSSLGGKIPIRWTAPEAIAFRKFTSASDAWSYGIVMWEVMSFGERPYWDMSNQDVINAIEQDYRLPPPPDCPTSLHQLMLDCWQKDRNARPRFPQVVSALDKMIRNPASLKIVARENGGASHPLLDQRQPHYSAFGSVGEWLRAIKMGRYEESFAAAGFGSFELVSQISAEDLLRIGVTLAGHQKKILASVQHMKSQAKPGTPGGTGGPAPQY
D1 mod confirm: D1 receptor (human) allosteric modulation, confirmed; luminescence at 10 µM; shares compounds with D1 allo mod; 88% of 2,200 active; HEK293 D1 CRE-luciferase, dopamine EC30 potentiation; stronger effect = higher value;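 active = luminescence in either of two replicates above the same-plate mean plus 3 SD of the low-dose dopamine control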
D1 no dopamine: D1 (human) signaling in absence of dopamine; luminescence at 10 µM; shares compounds with D1 allo mod; 0.8% of 1,900 active; HEK293 D1 CRE-luciferase, luminescence, no dopamine; stronger effect = higher value; AID 646; in the data active = luminescence above about 3900
Isoprot counter: counter-screen for D1 modulators: isoproterenol response in HEK293 cells. shares compounds with D1 allo mod. 63% of 2,200 active. calls only at 10 µM. HEK293 D1 CRE-luciferase, isoproterenol EC30 counter-screen;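 active = luminescence in either replicate above plate mean of wells with a partly effective reference agonist dose plus 3 SD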;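 also: isoproterenol raises cAMP through native beta-adrenoceptor Gs so signal bypasses D1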
* marks the source's active call; other numbers are inactive results.

Screening Cc1sc2nc(CN(Cc3cccs3)C(=O)C3CC3)[nH]c(=O)c2c1C returned hDAT+cocaine -0.45, D1 allo mod 0.11 and EphB4 antag 1.
O=C(CSc1nnc(COc2cccc3cccnc23)o1)N1CCc2ccccc21 was read as hDAT+cocaine 0.71, D1 allo mod 0.27 and EphB4 antag 7.
`Cc1noc(C)c1CSc1nnc2scc(-c3ccc(Cl)cc3)n12` gave hDAT+cocaine -0.054, D1 allo mod 7.8*, EphB4 antag -3, D1 mod confirm 18508*, D1 no dopamine 1640 and Isoprot counter active.
N#Cc1c2c(c(NCCN3CCOCC3)n3c1nc1ccccc13)CCCC2 was read as hDAT+cocaine -1, D1 allo mod 3.5*, EphB4 antag -7, D1 mod confirm 15848*, D1 no dopamine 1800 and Isoprot counter active.
`COCCCNC(=O)c1ccc(N(C)S(=O)(=O)c2ccc(OC)cc2)cc1` gave hDAT+cocaine 1, D1 allo mod -0.35 and EphB4 antag 3.
O=C(c1cc(Cl)c(=O)n(Cc2ccc(Cl)cc2)c1)N1CCOCC1 was read as hDAT+cocaine -0.19 and EphB4 antag 3.
For Cc1ccccc1OCC(O)Cn1c(NCCN(C)C)nc2c1c(=O)n(C)c(=O)n2C (stereo unspecified) the results were D1 allo mod 8.2*, EphB4 antag 8, D1 mod confirm 4948, D1 no dopamine 1480 and Isoprot counter inactive.
For CCCCCCn1cnc2c(c1=O)c1nc3ccccc3nc1n2Cc1cccs1 the results were hDAT+cocaine -0.17 and EphB4 antag -13.
Screening Cc1ccc(NC(=O)CN(C)C(=O)CSc2nc3ccccc3o2)cc1 returned EphB4 antag -5.
For Cc1ccc(-c2cc(-c3ccccc3)c(C#N)c(N)n2)o1 the results were hDAT+cocaine -0.56, D1 allo mod -0.73 and EphB4 antag 1.
COC(=O)c1c(NC(=O)c2ccc(C)o2)sc2c1CCCCC2 was read as hDAT+cocaine -0.67, D1 allo mod 0.32 and EphB4 antag 1.
`Cc1sc2nc(CN(C(=O)NC3CCCCC3)C3CCCCC3)[nH]c(=O)c2c1C` gave hDAT+cocaine -0.52 and EphB4 antag 5.
For CCOc1ccc(Cn2c(C)nc([N+](=O)[O-])c2SCC(O)CCl)cc1[N+](=O)[O-] (stereo unspecified) the results were hDAT+cocaine 0.48 and EphB4 antag -2.
For N#Cc1cn(CC(=O)NCC2CCCO2)c2ccccc12 (stereo unspecified) the results were hDAT+cocaine -0.021, D1 allo mod 0.2 and EphB4 antag 7.
`COc1ccc(Cl)cc1Nc1nc(N)nc(C(F)(F)F)n1` gave hDAT+cocaine -0.22 and EphB4 antag 7.
`COc1ccc(-c2coc3cc(O)ccc3c2=O)cc1OC` gave hDAT+cocaine 0.003, D1 allo mod 4.6*, EphB4 antag 1, D1 mod confirm 9756*, D1 no dopamine 1616 and Isoprot counter inactive.
Screening CCC(C)NC(=O)CS(=O)Cc1nc(-c2cccc(C)c2)oc1C (stereo unspecified) returned hDAT+cocaine -0.41, D1 allo mod 4.5*, EphB4 antag 3, D1 mod confirm 5396, D1 no dopamine 1376 and Isoprot counter inactive.
`COc1cccc([C@@H]2Oc3ccc(Br)cc3C(=O)[C@H]2OC(=O)NC2CCCC2)c1` gave hDAT+cocaine -0.94.
For COC/C=C/C1=CC2=CC(=O)C(C)(OC(=O)c3cnc4ccccc4n3)C(=O)C2=CO1 (stereo unspecified) the results were hDAT+cocaine -0.23.
Screening Cc1ccc(CCNS(=O)(=O)c2cnc[nH]2)cc1 returned hDAT+cocaine 0.0069, D1 allo mod 3.2*, D1 mod confirm 6464*, D1 no dopamine 1552 and Isoprot counter inactive.
Screening Cn1cnc2c1c(=O)n(Cc1ccc(F)cc1Cl)c(=O)n2C returned hDAT+cocaine -1.2, D1 allo mod 4*, EphB4 antag 10, D1 mod confirm 6528*, D1 no dopamine 1544 and Isoprot counter inactive.
For CC(C)Cc1nc(N2CCN(C(=O)c3ccccc3)CC2)c(C#N)c2c1CCC2 the results were hDAT+cocaine 0.068 and EphB4 antag 1.
COCCCNC(=O)CCn1c(=O)c2ccccc2n(CC(=O)Nc2c(C)cccc2C)c1=O was read as hDAT+cocaine -0.71 and EphB4 antag -3.
